From PubChem BioAssay (NCATS)
Inconclusive results are not listed. Where a call stands in place of a potency, no number is given. Calls of active or inactive are those of the source. The call rests on the fitted dose curve; in most records, active means well fitted inhibition curve with a large enough effect; inconclusive means small, poorly fitted or top-dose-only effect; inactive means flat fitted curve, though single readings scatter.

What follows are compounds tested against Calcium and integrin-binding protein 1 (Homo sapiens) (UniProt Q99828) (assay: Primary qHTS for Identification of Calcium Integrin Binding Protein 1 (CIB1) Competitor (AID 1508620; further: top concentration of the series differs between compounds)). Conditions: CIB1-GST / FITC-alphaIIb peptide fluorescence polarization; series mostly up to 114 µM.
How it was run: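 Fluorescence polarization competition: GST-tagged CIB1 (1 uM final) preincubated with compound 15 min at room temperature, then FITC-labelled alphaIIb peptide (100 nM final) added. After 15 min at room temperature, polarization read at Ex 480/Em 540.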

Calcium and integrin-binding protein 1 (Homo sapiens), sequence (Q99828 whole entry, looked up): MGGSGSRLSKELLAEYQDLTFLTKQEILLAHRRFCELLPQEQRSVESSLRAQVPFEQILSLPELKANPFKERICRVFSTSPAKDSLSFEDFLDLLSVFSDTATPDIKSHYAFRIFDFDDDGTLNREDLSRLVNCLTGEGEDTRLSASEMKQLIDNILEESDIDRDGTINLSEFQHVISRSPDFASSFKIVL

Compound | Potency
Cc1ccc(NS(=O)(=O)c2cc3c(cc2N2CCC2)NC(=O)CC3)cc1C | inactive
O=C(Nc1ccc(-c2nc3ccccc3[nH]2)cc1)c1ccc(Oc2ccccc2)cc1 | inactive
Cc1ccc(Nc2nc(C#N)nc(NC3CCCC3)n2)cc1 | inactive
COc1cccc(CNc2ccc([S+](=O)([O-])Nc3cc4ccccc4s3)cc2)c1O | inactive
NC(=O)C1CCN(c2nc(-c3cccs3)cs2)CC1 | inactive
O=C(Nc1ncc(Cc2ccc(C(F)(F)F)cc2)s1)c1ccco1 | inactive
O=C(Nc1ccccc1)c1cccs1 | inactive
O=C(OCC#CCSc1nnc(-c2cccc3ccccc23)o1)c1ccc2ccccc2c1 | inactive
O=C1Cc2cc(S(=O)(=O)N3CCN(c4ccc([N+](=O)[O-])cc4)CC3)ccc2N1 | inactive
O=C1CCc2cc(S(=O)(=O)Nc3ccccc3F)ccc2N1 | inactive
O=C(O)c1ccc2c(c1)C(=O)N([C@H](Cc1ccc3ccccc3c1)C(=O)O)C2=O | inactive
Cc1cc(-c2nnc3n2CCCCC3)c(C)n1-c1cccc2ccccc12 | inactive
CC(=O)Nc1sc2c(c1-c1cccs1)CCNC2 | inactive
Cc1c(C(=O)OC[C@H]2CCCO2)[nH]c2c1C(=O)CC(c1ccco1)C2 (stereo partly drawn) | inactive
Cc1cc2c(s1)c(C=O)c(C(=O)NCc1ccccc1F)n2C | inactive
Cc1cnc(-c2ccccc2C(C)C)nc1NCC1CCN(c2cccnc2)CC1 | inactive
O=Cc1ccc(N2CCN(S(=O)(=O)c3ccc4c(c3)CC(=O)N4)CC2)cc1 | inactive
S=c1[nH]c2ccccc2n1CCc1ccccc1 | inactive
